# The supplement of paper PMC4466140
# Tests used:
# Test in all cases: SPOT peptide array binding signal intensity (averaged, normalized) (arbitrary units (background-subtracted, floor 0; scale differs between SH3 domains)); higher = stronger binding of the SH3 domain to the peptide
# AgAbp1 = biological target: AgAbp1
# Outline: (§1)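 The binding signal is the normalized, background-subtracted spot intensity averaged over replicates; its arbitrary units differ between domains. It was obtained by incubating 10 μg/ml GST-fused SH3 domains from four yeast species overnight at 4°C in TBS-based blocking buffer on cellulose membranes with synthetic 15-mer peptides, cysteines replaced by serines, then detecting with anti-GST antibody, HRP anti-mouse secondary and luminol.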
# AgBbc1 = biological target: AgBbc1
# Outline: as §1
# AgBem1-D1 = biological target: AgBem1-D1
# Outline: as §1
# AgBzz1-D1 = biological target: AgBzz1-D1
# Outline: as §1
# AgBzz1-D2 = biological target: AgBzz1-D2
# Outline: as §1
# AgCyk3 = biological target: AgCyk3
# Outline: as §1
# AgFus1 = biological target: AgFus1
# Outline: as §1
# AgHof1 = biological target: AgHof1
# Outline: as §1
# AgHse1 = biological target: AgHse1
# Outline: as §1
# AgLsb1 = biological target: AgLsb1
# Outline: as §1
# AgLsb4 = biological target: AgLsb4
# Outline: as §1
# AgMyo5 = biological target: AgMyo5
# Outline: as §1
# AgNbp2 = biological target: AgNbp2
# Outline: as §1
# AgRvs167 = biological target: AgRvs167
# Outline: as §1
# AgSho1 = biological target: AgSho1
# Outline: as §1
# AgSla1-D1-D2 = biological target: AgSla1-D1-D2
# Outline: as §1
# AgSla1-D3 = biological target: AgSla1-D3
# Outline: as §1
# CaAbp1-D1 = biological target: CaAbp1-D1
# Outline: as §1
# CaAbp1-D2 = biological target: CaAbp1-D2
# Outline: as §1
# CaBbc1 = biological target: CaBbc1
# Outline: as §1
# CaBem1-D1 = biological target: CaBem1-D1
# Outline: as §1
# CaBzz1-D1 = biological target: CaBzz1-D1
# Outline: as §1
# CaBzz1-D2 = biological target: CaBzz1-D2
# Outline: as §1
# CaCyk3 = biological target: CaCyk3
# Outline: as §1
# CaFus1 = biological target: CaFus1
# Outline: as §1
# CaHof1 = biological target: CaHof1
# Outline: as §1
# CaHse1 = biological target: CaHse1
# Outline: as §1
# CaLsb1 = biological target: CaLsb1
# Outline: as §1
# CaLsb4 = biological target: CaLsb4
# Outline: as §1
# CaMyo5 = biological target: CaMyo5
# Outline: as §1
# CaNbp2 = biological target: CaNbp2
# Outline: as §1
# CaRvs167 = biological target: CaRvs167
# Outline: as §1
# CaRvs167-3 = biological target: CaRvs167-3
# Outline: as §1
# CaSho1 = biological target: CaSho1
# Outline: as §1
# CaSla1-D1-D2 = biological target: CaSla1-D1-D2
# Outline: as §1
# CaSla1-D3 = biological target: CaSla1-D3
# Outline: as §1
# ScAbp1 = biological target: ScAbp1
# Outline: as §1
# ScBbc1 = biological target: ScBbc1
# Outline: as §1
# ScBem1-D1 = biological target: ScBem1-D1
# Outline: as §1
# ScBzz1-D1 = biological target: ScBzz1-D1
# Outline: as §1
# ScBzz1-D2 = biological target: ScBzz1-D2
# Outline: as §1
# ScCyk3 = biological target: ScCyk3
# Outline: as §1
# ScFus1 = biological target: ScFus1
# Outline: as §1
# ScHof1 = biological target: ScHof1
# Outline: as §1
# ScHse1 = biological target: ScHse1
# Outline: as §1
# ScLsb1 = biological target: ScLsb1
# Outline: as §1
# ScLsb2 = biological target: ScLsb2
# Outline: as §1
# ScLsb3 = biological target: ScLsb3
# Outline: as §1
# ScLsb4 = biological target: ScLsb4
# Outline: as §1
# ScMyo3 = biological target: ScMyo3
# Outline: as §1
# ScMyo5 = biological target: ScMyo5
# Outline: as §1
# ScNbp2 = biological target: ScNbp2
# Outline: as §1
# ScPex13 = biological target: ScPex13
# Outline: as §1
# ScRvs167 = biological target: ScRvs167
# Outline: as §1
# ScSho1 = biological target: ScSho1
# Outline: as §1
# ScSla1-D1-D2 = biological target: ScSla1-D1-D2
# Outline: as §1
# ScSla1-D3 = biological target: ScSla1-D3
# Outline: as §1
# SpAbp1-D1 = biological target: SpAbp1-D1
# Outline: as §1
# SpBbc1 = biological target: SpBbc1
# Outline: as §1
# SpBzz1-D1 = biological target: SpBzz1-D1
# Outline: as §1
# SpBzz1-D2 = biological target: SpBzz1-D2
# Outline: as §1
# SpCyk3 = biological target: SpCyk3
# Outline: as §1
# SpHof1 = biological target: SpHof1
# Outline: as §1
# SpHof1-2 = biological target: SpHof1-2
# Outline: as §1
# SpHof1-3 = biological target: SpHof1-3
# Outline: as §1
# SpHse1 = biological target: SpHse1
# Outline: as §1
# SpLsb1 = biological target: SpLsb1
# Outline: as §1
# SpLsb4 = biological target: SpLsb4
# Outline: as §1
# SpMyo1 = biological target: SpMyo1
# Outline: as §1
# SpNbp2 = biological target: SpNbp2
# Outline: as §1
# SpPex13 = biological target: SpPex13
# Outline: as §1
# SpRvs167 = biological target: SpRvs167
# Outline: as §1
# SpSla1-D1-D2 = biological target: SpSla1-D1-D2
# Outline: as §1
# SpSla1-D3 = biological target: SpSla1-D3
# Outline: as §1
binder,measurement,setting,value
VLRFLGFPLPIFEKG,SPOT peptide array binding signal intensity,AgAbp1,2
same,SPOT peptide array binding signal intensity,AgBbc1,≤ 0
same,SPOT peptide array binding signal intensity,AgBem1-D1,24.5
same,SPOT peptide array binding signal intensity,AgBzz1-D1,15
same,SPOT peptide array binding signal intensity,AgBzz1-D2,≤ 0
same,SPOT peptide array binding signal intensity,AgCyk3,≤ 0
same,SPOT peptide array binding signal intensity,AgFus1,393
same,SPOT peptide array binding signal intensity,AgHof1,9
same,SPOT peptide array binding signal intensity,AgHse1,845
same,SPOT peptide array binding signal intensity,AgLsb1,7.75
same,SPOT peptide array binding signal intensity,AgLsb4,36
same,SPOT peptide array binding signal intensity,AgMyo5,0.5
same,SPOT peptide array binding signal intensity,AgNbp2,≤ 0
same,SPOT peptide array binding signal intensity,AgRvs167,1.67
same,SPOT peptide array binding signal intensity,AgSho1,31
same,SPOT peptide array binding signal intensity,AgSla1-D1-D2,3
same,SPOT peptide array binding signal intensity,AgSla1-D3,2
same,SPOT peptide array binding signal intensity,CaAbp1-D1,4
same,SPOT peptide array binding signal intensity,CaAbp1-D2,3.5
same,SPOT peptide array binding signal intensity,CaBbc1,≤ 0
same,SPOT peptide array binding signal intensity,CaBem1-D1,≤ 0
same,SPOT peptide array binding signal intensity,CaBzz1-D1,≤ 0
same,SPOT peptide array binding signal intensity,CaBzz1-D2,0.25
same,SPOT peptide array binding signal intensity,CaCyk3,≤ 0
same,SPOT peptide array binding signal intensity,CaFus1,3750
same,SPOT peptide array binding signal intensity,CaHof1,≤ 0
same,SPOT peptide array binding signal intensity,CaHse1,35.8
same,SPOT peptide array binding signal intensity,CaLsb1,1
same,SPOT peptide array binding signal intensity,CaLsb4,≤ 0
same,SPOT peptide array binding signal intensity,CaMyo5,≤ 0
SKSRLLIELPEGFFT,SPOT peptide array binding signal intensity,AgAbp1,2
same,SPOT peptide array binding signal intensity,AgBbc1,0.5
same,SPOT peptide array binding signal intensity,AgBem1-D1,≤ 0
same,SPOT peptide array binding signal intensity,AgBzz1-D1,59
same,SPOT peptide array binding signal intensity,AgBzz1-D2,78
same,SPOT peptide array binding signal intensity,AgCyk3,1
same,SPOT peptide array binding signal intensity,AgFus1,322
same,SPOT peptide array binding signal intensity,AgHof1,18.5
same,SPOT peptide array binding signal intensity,AgHse1,16
same,SPOT peptide array binding signal intensity,AgLsb1,≤ 0
same,SPOT peptide array binding signal intensity,AgLsb4,46
same,SPOT peptide array binding signal intensity,AgMyo5,≤ 0
same,SPOT peptide array binding signal intensity,AgNbp2,≤ 0
same,SPOT peptide array binding signal intensity,AgRvs167,0.5
same,SPOT peptide array binding signal intensity,AgSho1,≤ 0
same,SPOT peptide array binding signal intensity,AgSla1-D1-D2,67
same,SPOT peptide array binding signal intensity,AgSla1-D3,0.25
same,SPOT peptide array binding signal intensity,CaAbp1-D1,≤ 0
same,SPOT peptide array binding signal intensity,CaAbp1-D2,≤ 0
same,SPOT peptide array binding signal intensity,CaBbc1,19.5
same,SPOT peptide array binding signal intensity,CaBem1-D1,8.5
same,SPOT peptide array binding signal intensity,CaBzz1-D1,82.5
same,SPOT peptide array binding signal intensity,CaBzz1-D2,18.8
same,SPOT peptide array binding signal intensity,CaCyk3,≤ 0
same,SPOT peptide array binding signal intensity,CaFus1,1020
same,SPOT peptide array binding signal intensity,CaHof1,≤ 0
same,SPOT peptide array binding signal intensity,CaHse1,5.25
same,SPOT peptide array binding signal intensity,CaLsb1,≤ 0
same,SPOT peptide array binding signal intensity,CaLsb4,≤ 0
same,SPOT peptide array binding signal intensity,CaMyo5,117
same,SPOT peptide array binding signal intensity,CaNbp2,34.5
same,SPOT peptide array binding signal intensity,CaRvs167,1.83
same,SPOT peptide array binding signal intensity,CaRvs167-3,51.8
same,SPOT peptide array binding signal intensity,CaSho1,56.5
same,SPOT peptide array binding signal intensity,CaSla1-D1-D2,≤ 0
same,SPOT peptide array binding signal intensity,CaSla1-D3,22
same,SPOT peptide array binding signal intensity,ScAbp1,≤ 0
same,SPOT peptide array binding signal intensity,ScBbc1,1
same,SPOT peptide array binding signal intensity,ScBem1-D1,11.5
same,SPOT peptide array binding signal intensity,ScBzz1-D1,75.5
same,SPOT peptide array binding signal intensity,ScBzz1-D2,125
same,SPOT peptide array binding signal intensity,ScCyk3,7
same,SPOT peptide array binding signal intensity,ScFus1,317
same,SPOT peptide array binding signal intensity,ScHof1,1.5
same,SPOT peptide array binding signal intensity,ScHse1,89
same,SPOT peptide array binding signal intensity,ScLsb1,≤ 0
same,SPOT peptide array binding signal intensity,ScLsb2,≤ 0
same,SPOT peptide array binding signal intensity,ScLsb3,≤ 0
same,SPOT peptide array binding signal intensity,ScLsb4,≤ 0
same,SPOT peptide array binding signal intensity,ScMyo3,1
same,SPOT peptide array binding signal intensity,ScMyo5,0.5
same,SPOT peptide array binding signal intensity,ScNbp2,≤ 0
same,SPOT peptide array binding signal intensity,ScPex13,≤ 0
same,SPOT peptide array binding signal intensity,ScRvs167,0.667
same,SPOT peptide array binding signal intensity,ScSho1,145
same,SPOT peptide array binding signal intensity,ScSla1-D1-D2,≤ 0
same,SPOT peptide array binding signal intensity,ScSla1-D3,15
same,SPOT peptide array binding signal intensity,SpAbp1-D1,≤ 0
same,SPOT peptide array binding signal intensity,SpBbc1,≤ 0
same,SPOT peptide array binding signal intensity,SpBzz1-D1,68.5
same,SPOT peptide array binding signal intensity,SpBzz1-D2,0.25
same,SPOT peptide array binding signal intensity,SpCyk3,1
same,SPOT peptide array binding signal intensity,SpHof1,204
same,SPOT peptide array binding signal intensity,SpHof1-2,13.5
same,SPOT peptide array binding signal intensity,SpHof1-3,7.5
same,SPOT peptide array binding signal intensity,SpHse1,45.5
same,SPOT peptide array binding signal intensity,SpLsb1,≤ 0
same,SPOT peptide array binding signal intensity,SpLsb4,≤ 0
same,SPOT peptide array binding signal intensity,SpMyo1,0.5
same,SPOT peptide array binding signal intensity,SpNbp2,≤ 0
same,SPOT peptide array binding signal intensity,SpPex13,≤ 0
same,SPOT peptide array binding signal intensity,SpRvs167,2
same,SPOT peptide array binding signal intensity,SpSla1-D1-D2,≤ 0
same,SPOT peptide array binding signal intensity,SpSla1-D3,≤ 0
